p53ts 32C kill: kills p53ts cells at the permissive temperature; Potency, µM (series often up to 46.1 µM), without a hit: at the highest dose activity change, negative = cytotoxicity, actives largely listed as cytotoxic; H1299-p53A138V at 32C, ATP luminescence viability, 24 h; AID 924; hit rate 0.93% among 130,000;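 further: 0% = DMSO and -100% = full killing by reference compound; nearly all actives have a fitted effect of over 55% in size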
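H1299-p53 A138V cells (temperature-sensitive p53) exposed 24 h to up to 46 uM compound at 32C, where p53 is wild-type in conformation. Viability read as ATP luminescence and normalised to DMSO and 100 uM tamoxifen. AC50 fitted with the Hill equation.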
Imprint erasure: genomic imprint erasure induction; mouse ES Peg3-LacZ reporter, beta-gal luminescence, 40 h; Potency, µM (top dose mostly 60.7 µM), without a hit: at the top dose activity change, positive = activation, hits mostly activators; hit rate 0.02% among 110,000; AID 1948
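Readout: BetaGlo luminescence (5 min, room temp) for LacZ from the normally silent maternal Peg3 allele in female Peg3LacZ-Neo ES cells. Cells 300/well, 40 h, 37C, 5% CO2. Data normalized per plate to negative controls.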
p53ts 39C kill: cytotoxicity in p53ts cells at nonpermissive temperature. H1299-p53A138V viability at 39C, ATP luminescence, 24 h. Potency, µM (top dose mostly 46.1 µM), for inactives: at the highest dose activity change, negative = cell killing, hits mostly cytotoxic. hit rate 1.5% among 130,000; further: on the % scale 0 is the no-effect control and ±100 the full control effect; nearly all actives have a fitted effect of over 55% in size
An asterisk follows results filed as active; [ ] = another dose, or the depositor's remark. Rows were chosen to be rich in hits. Some 1.6% of all compounds tested hit in one or more screens of this group. The call rests on the fitted dose curve; in most records, active means well fitted curve in the direction sought with a large enough effect; inconclusive means small, poorly fitted or top-dose-only effect, or another doubt; inactive means no such curve, though single readings can be large; an effect the other way counts as inactive or inconclusive. Potency means the concentration at half of the fitted maximal effect.

`COc1ccc(NC(=O)CCCS(=O)(=O)c2nc(-c3ccccc3OC)cc(C(F)(F)F)n2)c(OC)c1` gave p53ts 32C kill inconclusive, Imprint erasure -19%[10.9 µM] and p53ts 39C kill inconclusive.
Screening Nc1ccc2nc(-c3ccc(O)cc3)sc2c1 returned p53ts 32C kill 0.63µM*, Imprint erasure -79%[10.9 µM] and p53ts 39C kill 0.63µM*.
Screening COc1ccc(-n2c(=O)c3c(c4cc(OC)ccc4n3C)n(Cc3c(F)cccc3Cl)c2=O)cc1 returned p53ts 32C kill 3%, Imprint erasure -4%[10.9 µM] and p53ts 39C kill -2%.
Screening Cc1ccc(NC(=O)CSc2ncc3c(n2)-c2ccc(Cl)cc2N(C)S3(=O)=O)cc1F returned p53ts 32C kill 0%, Imprint erasure 2%[10.9 µM] and p53ts 39C kill -17%.
Cc1cc(C(=O)Nc2sc3c(c2C#N)CCCCC3)cs1 was read as p53ts 32C kill inconclusive, Imprint erasure -48% and p53ts 39C kill -27%.
`Cc1ccc(-c2csc3ncnc(Sc4nnc(CN5CCCCCC5=O)o4)c23)cc1` gave p53ts 32C kill 25µM*, Imprint erasure -32% and p53ts 39C kill inconclusive.
For Cn1cc(-c2cc3n(n2)CCC(=O)N3CC(=O)O)c2ccccc21 the results were p53ts 32C kill 2%, Imprint erasure inconclusive and p53ts 39C kill -5%.
`CCN1CCN(Cc2c(O)ccc3oc(C)c(C(=O)Nc4ccc(OC)c(Cl)c4)c23)CC1` gave p53ts 32C kill 4%, Imprint erasure 17%[10.9 µM] and p53ts 39C kill 3%.
`Cc1c2cnn(-c3ccccc3)c(=O)c2c(C)n1CCCC(=O)Nc1cc(F)ccc1F` gave p53ts 32C kill 12%, Imprint erasure -11%[10.9 µM] and p53ts 39C kill -9%.
For O=C(NC1=NCCS1)c1cc2ccccc2o1 the results were p53ts 32C kill 5µM*, Imprint erasure -73% and p53ts 39C kill 5µM*.
`CC(C)(C)c1ccc(O)c(CN(Cc2c(O)ccc3ccccc23)C2CCCCC2)c1` gave p53ts 32C kill 0%[9.22 µM], Imprint erasure -19%[10.9 µM] and p53ts 39C kill -4%[9.22 µM].
`COc1ccc(-c2cn3nc(SCC(=O)Nc4cccc(C)c4C)ccc3n2)cc1` gave p53ts 32C kill -15%, Imprint erasure -11%[10.9 µM] and p53ts 39C kill 16µM*.
O=C(Nc1ccc(Cl)cc1F)c1oc(=O)c2ccccc2c1-c1ccccc1 was read as p53ts 32C kill 2%, Imprint erasure 18%[10.9 µM] and p53ts 39C kill 17%.
`CCS(=O)(=O)CCSc1nc2ccccc2s1` gave p53ts 32C kill 5%, Imprint erasure -1% and p53ts 39C kill 8%.
For NC(=O)c1ccccc1N/C=C/C(=O)c1ccccc1 the results were p53ts 32C kill 5µM*, Imprint erasure -87% and p53ts 39C kill 10µM*.
For COc1ccc(/C=N/n2cc(-c3ccccc3)nc2N)cc1 the results were p53ts 32C kill 5%, Imprint erasure -38% and p53ts 39C kill -4%.
`Cc1ccc2cc(/C=N/Nc3nc4ccccc4[nH]3)c(Cl)nc2c1` gave p53ts 39C kill 3.5µM*.
For O=C(O)[C@H]1CCCC[C@@H]1C(=O)Nc1nc2ccccc2[nH]1 the results were p53ts 32C kill 1%[9.22 µM], Imprint erasure -25%[10.9 µM] and p53ts 39C kill -1%[9.22 µM].
For COc1ccc(-c2cc(C(F)(F)F)nc(SCCC(=O)Nc3cccc(O)c3)n2)cc1 the results were p53ts 32C kill inconclusive, Imprint erasure -7%[10.9 µM] and p53ts 39C kill inconclusive.
COC(=O)c1ccc(NC(=O)c2ccc3c(c2)OCO3)cc1 was read as p53ts 32C kill -15%, Imprint erasure -73% and p53ts 39C kill -15%.
COc1cccc(NC(=O)c2ccc(CN3CCOCC3)cc2)c1 was read as p53ts 32C kill 13µM*, Imprint erasure -75% and p53ts 39C kill 10µM*.
Screening COc1ccc(-n2c(=O)c3ccc(C(=O)NCc4ccc(C)cc4)cc3n(Cc3cccc(Cl)c3)c2=O)cc1 returned p53ts 32C kill -5%, Imprint erasure -3%[10.9 µM] and p53ts 39C kill -6%.
`COCCn1c(-c2ccc(Cl)cc2)cnc1SCC(=O)NCc1cccs1` gave p53ts 32C kill inconclusive, Imprint erasure -12% and p53ts 39C kill 25µM*.
Screening CCOc1ccccc1NC(=O)N1CCN(S(=O)(=O)c2ccc3c(ccn3C)c2)CC1 returned p53ts 32C kill 4%, Imprint erasure -8%[10.9 µM] and p53ts 39C kill -4%.
CCOC(=O)c1sc2nc(C)cc(C)c2c1N was read as p53ts 32C kill -12% and p53ts 39C kill -17%.
`Cc1ccc(NC(=O)c2ccccc2O)cc1` gave p53ts 32C kill 14µM*, Imprint erasure -65% and p53ts 39C kill 10µM*.
For CCc1ccccc1N(CC)C(=O)c1c(C)oc2ncn(C)c(=O)c12 the results were p53ts 32C kill 7%, Imprint erasure 7%[10.9 µM] and p53ts 39C kill 9%.
COc1ccc(-n2nc(C(=O)Nc3ccccc3OC)c3c4ccccc4n(C)c3c2=O)cc1Cl was read as p53ts 32C kill 3%, Imprint erasure 8%[10.9 µM] and p53ts 39C kill 15%.
Screening CC(=O)c1cccc(NC(=O)Nc2ccc3c(c2)N(C)C(=O)CS3)c1 returned p53ts 32C kill inconclusive, Imprint erasure -14% and p53ts 39C kill 20µM*.
For Cc1nc2ccc3nc(NC(=O)c4ccc5c(c4)OCCO5)sc3c2s1 the results were p53ts 32C kill -2%, Imprint erasure 5% and p53ts 39C kill 3%.
Cn1cccc1C(=O)N1CCC2(CC1)CN(C(=O)Nc1cccc(F)c1)C2 was read as p53ts 32C kill -7% and p53ts 39C kill 6%.
`CCc1ccc(CNCc2c(C(=O)O)n(Cc3ccc(C)cc3)c3cc(C)ccc23)cc1` gave p53ts 32C kill -25%, Imprint erasure -15%[10.9 µM] and p53ts 39C kill -87%.
For Cc1ccc(N2C(=O)c3ccccc3C2Nc2ccccc2F)nc1 (configuration not stated) the results were p53ts 32C kill 10%, Imprint erasure -18% and p53ts 39C kill 0%.
COc1cc(NC(=O)c2ccc3oc(=O)c(S(=O)(=O)c4ccccc4)cc3c2)cc(OC)c1 was read as p53ts 32C kill 16µM*, Imprint erasure -6%[10.9 µM] and p53ts 39C kill inconclusive.
`CCOc1ccc2nc(N3CCCC(C(=O)NCc4ccccc4Cl)C3)sc2c1` (configuration not stated) gave p53ts 32C kill -12%, Imprint erasure -9%[10.9 µM] and p53ts 39C kill -56%.
For Nc1nc(CSc2nc3ccccc3[nH]2)cs1 the results were p53ts 32C kill -29%, Imprint erasure -22% and p53ts 39C kill -18%.
Screening CCOc1ccc(CCNC(=O)c2cc3cc4cc(OC)ccc4nc3s2)cc1OCC returned p53ts 32C kill 2%, Imprint erasure -16%[10.9 µM] and p53ts 39C kill -2%.
For COc1ccc2c(c1)Cc1sc(NC(=O)c3cccc(C)c3)nc1-2 the results were p53ts 32C kill 4%, Imprint erasure -6%[10.9 µM] and p53ts 39C kill -10%.
Screening CC(=O)c1ccc(N2CCN(S(=O)(=O)c3ccc(-c4coc(C)n4)cc3)CC2)cc1 returned p53ts 32C kill -2%, Imprint erasure -7%[10.9 µM] and p53ts 39C kill -29%.
Screening Cc1ccc(C2c3c(-c4ccccc4O)n[nH]c3C(=O)N2CCc2ccccc2)cc1 (configuration not stated) returned p53ts 32C kill 13µM*, Imprint erasure -23%[10.9 µM] and p53ts 39C kill 32µM*.
Screening COc1cccc(NC(=O)Nc2cc(-c3cn4cccnc4n3)ccc2OC)c1 returned p53ts 32C kill 10µM*, Imprint erasure -12%[10.9 µM] and p53ts 39C kill 10µM*.
For Cc1ccc(NC(=O)N2CCC(c3ccccc3)C2)cc1C (configuration not stated) the results were p53ts 32C kill inconclusive, Imprint erasure -12%[10.9 µM] and p53ts 39C kill 13µM*.
